Compounds without any hit were thinned out: in the full panel of roughly 79,000, 15% have a hit. Values without a mark were called inactive. Activity calls are given as the source filed them. No stated cut-off is given here; in the data, active means growth inhibition above about 70%; inactive means the rest.

This is an account of results in PubChem BioAssay (NCI).

A short description of test [1]: NCI Yeast Anticancer Drug Screen. Data for the rad50 strain (AID 155).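 Further: 0% = growth of vehicle-only cultures of the same strain.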 The settings on record: S. cerevisiae rad50 strain growth inhibition; at 50.0 µM; active compounds read high. The gist of the method:
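Readout: growth inhibition relative to vehicle-treated cultures. Compound exposure was carried out in a genetically defined yeast strain deficient in DNA damage repair.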

A short description of test [2]: NCI Yeast Anticancer Drug Screen. Data for the mec2-1 strain (AID 157). The settings on record: S. cerevisiae mec2-1 strain, at 50.0 µM, active compounds read high. The gist of the method: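 Using mec2-1 yeast: add compound, measure growth, express inhibition versus vehicle-treated cultures.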
Test [3] can be described thus: NCI Yeast Anticancer Drug Screen. Data for the sgs1 mgt1 strain (AID 161).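 Further: 0% = growth of cultures given vehicle only.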 The settings on record: S. cerevisiae sgs1 mgt1 strain, at 50.0 µM, active compounds read high. The method, boiled down: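 This yeast growth screen uses a strain with defined DNA-repair lesions; compound-treated growth is compared with vehicle-treated growth.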
Test [4] in a line: NCI Yeast Anticancer Drug Screen. Data for the cln2 rad14 strain (AID 165).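 Further: 0% = growth equal to vehicle treated cultures.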 Conditions: S. cerevisiae cln2 rad14 strain, at 50.0 µM, active compounds read high. The gist of the method:
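Yeast strain cln2 rad14, bearing defects in cell cycle control and DNA repair, serves as the test system; values reflect growth inhibition compared with vehicle.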

Test [5] is described as follows: NCI Yeast Anticancer Drug Screen. Data for the bub3 strain (AID 167). Conditions: S. cerevisiae bub3 mutant strain, at 50.0 µM, active compounds read high. The gist of the method:
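Readout: yeast growth inhibition, expressed relative to vehicle-only wells. The test organism is a mutant strain from a panel with lesions in DNA repair or checkpoint genes.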

Test [6] in a line: NCI Yeast Anticancer Drug Screen. Data for the mlh1 rad18 strain (AID 175). Conditions: S. cerevisiae mlh1 rad18 strain growth inhibition; at 50.0 µM; active compounds read high. The gist of the method:
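Steps: expose repair-defective yeast to compound; measure growth; express inhibition against vehicle-treated controls.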

Take `CCOc1nc(SCC)nc2c1cnn2-c1ccccc1`: the growth inhibition in test [1] is -8.45%; in test [2], -26.4%; in test [3], -9.9%; in test [4], -15.8%; in test [5], -1.2%; in test [6], -19.5%.

`CCC(CO)Nc1nc2c(c(=O)n(C)c(=O)n2C)n1CCO` (stereo not drawn): the growth inhibition in test [1] was -21.9%; in test [2], -1.9%; in test [3], 1%; in test [4], 8.15%; in test [5], -14.7%; in test [6] it was -4.75%.

`COc1ccc(C(C#N)N2CCCN(C(C#N)c3ccc(OC)cc3)C2c2ccccc2)cc1` (stereo not drawn): the growth inhibition was -2.1% in test [1]; 2.95% in test [2]; -9.05% in test [3]; -0.2% in test [4]; -0.1% in test [5]; 7.1% in test [6].

Consider `CC(CCC(=O)O)(CCC(=O)O)[N+](=O)[O-]`, for which the growth inhibition is 0.85% in test [1]; -1.1% in test [2]; 12.2% in test [3]; -6.6% in test [4]; 12.6% in test [5]; -8.8% in test [6].

As to `O=C1c2cc([N+](=O)[O-])sc2C(=O)c2c([N+](=O)[O-])csc21`, the growth inhibition was 91% (active) in test [1]; 93% (active) in test [2]; 92.5% (active) in test [3]; 91.4% (active) in test [4]; 92.1% (active) in test [5]; 91.3% (active) in test [6].

`COc1ccc(/C=C/C(=O)c2ccc(Br)cc2)cc1`: the growth inhibition in test [1] was -33.4%; in test [2] it was -67.5%; in test [3], -34.2%; in test [4] it was 2.75%; in test [5] it was -14.4%; in test [6], -44.3%.

As for `COc1cc(C2(C)SCCCS2)c(I)c(OC)c1OC`, the growth inhibition was -8.55% in test [1]; -3.05% in test [2]; -8.15% in test [3]; 13.2% in test [4]; 2.85% in test [5]; -14.4% in test [6].

With `Cc1cc(Cc2cc(C)c(NC(=O)C(=O)C3CCC4=C(SC5C=CC=CC5N4)C3=O)c(C(C)C)c2)cc(C(C)C)c1NC(=O)C(=O)C1CCC2=C(SC3C=CC=CC3N2)C1=O` (stereo not drawn), the growth inhibition in test [1] is -15.8%; in test [2], -13.6%; in test [3] it was -8.1%; in test [4], 15.2%; in test [5], 15.3%; in test [6] it was -28.1%.

Regarding `O=C1CSC(c2ccco2)N1CCN1C(=O)CSC1c1ccco1` (stereo not drawn), the growth inhibition in test [1] was -19%; in test [2] it was -5%; in test [3], -12.7%; in test [4], -39.4%; in test [5] it was -8.6%; in test [6], -15.7%.

Turning to `CCc1c(CNc2ccc(C(=O)NC(CC(=O)O)C(=O)O)cc2)ccc2nc(N)nc(N)c12` (stereo not drawn), the growth inhibition was 5.5% in test [1]; -0.5% in test [2]; 11.9% in test [3]; 2.85% in test [4]; -4% in test [5]; 5.6% in test [6].

In the case of `OCCNc1nc(NCCO)c2cn[nH]c2n1`, the growth inhibition in test [1] is 0.5%; in test [2], 0.45%; in test [3], -1.15%; in test [4] it was -12.7%; in test [5] it was 5.75%; in test [6], 0.55%.

On to `CCc1ccc2c(OC(C)=O)c3ccccc3c(OC(C)=O)c2c1`, for which the growth inhibition in test [1] is 36.4%; in test [2] it was 41.3%; in test [3], 33.4%; in test [4], 18.2%; in test [5], 46%; in test [6], 74.6% (active).

For the compound `Cc1ccc2[nH]c(=O)cc(C(F)(F)F)c2c1`, the growth inhibition in test [1] is 13.2%; in test [2], 6.35%; in test [3], 5.4%; in test [4], -2.1%; in test [5], -15.2%; in test [6], 21.7%.

Turning to `COc1ccc(-c2cc(=O)c3c(O)cc(O)cc3o2)cc1Oc1ccc(-c2cc(=O)c3c(O)cc(O)cc3o2)cc1`, the growth inhibition was 15.6% in test [1]; -12.2% in test [2]; -12.3% in test [3]; 2.35% in test [4]; -3.7% in test [5]; 5.1% in test [6].

Take `CCOC(=O)CN(C)C#N`: the growth inhibition in test [1] was -16.9%; in test [2], -33.3%; in test [3], -44%; in test [4], -5.3%; in test [5], -31.6%; in test [6] it was -2.15%.

In the case of `CCC(=O)c1ccc(F)cc1`, the growth inhibition in test [1] is 10.2%; in test [2], -20.9%; in test [3] it was 4.5%; in test [4], 20.3%; in test [5], -5.3%; in test [6], 20.4%.

`CC(=O)Oc1ccccc1C=C(C(=O)O)C(=O)O`: the growth inhibition in test [1] was -7.7%; in test [2] it was -11.5%; in test [3], -8.1%; in test [4], -20.7%; in test [5], -9.2%; in test [6], -10.9%.

On to `Cc1cc(NCCN(C(C)C)C(C)C)nc(Nc2nc3cc(Cl)c(Cl)cc3[nH]2)n1`, for which the growth inhibition is 75.8% (active) in test [1]; 39.2% in test [2]; 77.8% (active) in test [3]; 11.7% in test [4]; 23.1% in test [5]; 55.6% in test [6].

In the case of `COc1cc(C(c2c(O)c3ccccc3oc2=O)N2CCCC2)cc(OC)c1OC` (stereo not drawn), the growth inhibition in test [1] was -1.2%; in test [2], 5%; in test [3] it was 7.05%; in test [4], 4.05%; in test [5], -0.3%; in test [6], 2.7%.

For the compound `CSc1cc(Br)ccc1-n1c(C(=O)c2ccccc2)c(SC)n(-c2ccccc2)c1=O`, the growth inhibition in test [1] is -0.05%; in test [2], 21.3%; in test [3], 20.6%; in test [4] it was 7.65%; in test [5], 15.7%; in test [6] it was 5.05%.

In the case of `C=CCC(CC=C)(C(=O)Nc1ccc2nc(C)cc(N)c2c1)C(=O)Nc1ccc2nc(C)cc(N)c2c1`, the growth inhibition in test [1] was 2.05%; in test [2] it was 24.7%; in test [3] it was 22.1%; in test [4], 20.1%; in test [5], 12.4%; in test [6], -10.1%.

As to `O=c1c2cc3c(=O)n(O)c(=O)c3cc2c(=O)n1O`, the growth inhibition in test [1] was 12.4%; in test [2] it was -18.2%; in test [3], -9.45%; in test [4], 6.75%; in test [5], 3.25%; in test [6], -90.4%.

For `Cc1cccc2c1C(=O)C(C1OC(=O)c3ccccc31)C2` (stereo not drawn), the growth inhibition in test [1] was 7.15%; in test [2], 9.75%; in test [3], 1.5%; in test [4], -31%; in test [5] it was 13.5%; in test [6], -12.4%.

Regarding `CC(=O)CC(=O)CC(C)C.CC(=O)CC(=O)CC(C)C.[Cu]`, the growth inhibition is 17.2% in test [1]; 17.5% in test [2]; 6.25% in test [3]; -16.1% in test [4]; -3.2% in test [5]; 37.7% in test [6].

Regarding `Ic1ccccc1/C=C/c1ccccn1`, the growth inhibition was 14.6% in test [1]; 11.3% in test [2]; 28.7% in test [3]; -54.6% in test [4]; 31.8% in test [5]; -0.2% in test [6].

With `C#CC(C)(CC)OC(C)=O` (stereo not drawn), the growth inhibition in test [1] was 44.3%; in test [2], -16.4%; in test [3] it was 7.6%; in test [4], -23%; in test [5], 19.9%; in test [6], 20.3%.

Regarding `CC1=NC(=O)C(C)(c2ccccc2)N1CCc1ccccc1` (stereo not drawn), the growth inhibition in test [1] was -0.05%; in test [2] it was 8.4%; in test [3] it was -8.75%; in test [4] it was -16.9%; in test [5], -10.6%; in test [6] it was -28.6%.

`CCCCC1CCCCC1=O` (stereo not drawn): the growth inhibition in test [1] is 16.4%; in test [2], -15.2%; in test [3], 3.1%; in test [4], 12.5%; in test [5] it was -0.45%; in test [6] it was 5.1%.

Turning to `O=CC(NC(=O)OCc1ccccc1)C(O)C(O)C(O)CO` (stereo not drawn), the growth inhibition was -15.3% in test [1]; 2.7% in test [2]; 1.75% in test [3]; -6.3% in test [4]; -15.9% in test [5]; -16.9% in test [6].

For `CCOC(=O)NN(C(=O)OCC)c1c(C)[nH]c2ccccc12`, the growth inhibition in test [1] is 20.3%; in test [2], 10.6%; in test [3] it was 19.4%; in test [4], -10.6%; in test [5], 4.65%; in test [6], 24.5%.

Turning to `O=C(NNC1=NCCN1Cc1ccccc1)c1cccc(Cl)c1`, the growth inhibition in test [1] is -6.1%; in test [2] it was -25.4%; in test [3], 13.3%; in test [4] it was 14.6%; in test [5], -0.8%; in test [6], 2.15%.

Turning to `CC1(C)N=C(C(N)=O)c2[nH]cnc2N1`, the growth inhibition in test [1] is -2.55%; in test [2], 4.35%; in test [3], 12.8%; in test [4], 13.3%; in test [5] it was 11.3%; in test [6] it was -51.2%.

For the compound `CCN(CC)c1ccc(/C=N/NC(=O)NN)cc1`, the growth inhibition was 4.35% in test [1]; -20.9% in test [2]; -15.4% in test [3]; -13.1% in test [4]; -7.95% in test [5]; -5.3% in test [6].

For `CN(C)C(=O)CCCC(=O)c1cccc([N+](=O)[O-])c1`, the growth inhibition was 9.55% in test [1]; 3.5% in test [2]; 3.7% in test [3]; 10.6% in test [4]; 16% in test [5]; -13.3% in test [6].

Take `CC1C=CC(C)S(=O)N1C(=O)Cc1ccccc1` (stereo not drawn): the growth inhibition was -2.6% in test [1]; -14.6% in test [2]; -9.35% in test [3]; -16.9% in test [4]; -25.5% in test [5]; -19.6% in test [6].

Turning to `Cc1cccc(-c2nc(-c3cnccn3)n(Cc3ccccc3)n2)c1`, the growth inhibition in test [1] was -67.5%; in test [2], -46.9%; in test [3], -62%; in test [4] it was -39.6%; in test [5], -51.1%; in test [6], -61.2%.

Turning to `CCOC(=O)C(NC(=O)c1ccccc1)(C(=O)OCC)c1ccccn1`, the growth inhibition in test [1] is 8.55%; in test [2], -13.5%; in test [3], 9.65%; in test [4], 18.8%; in test [5], 9.6%; in test [6] it was 22.6%.

With `COC(=O)C(Cc1c[nH]c2ccccc12)NP(=O)(O)OCC1OC(n2cc(Br)c(=O)[nH]c2=O)CC1O` (stereo not drawn), the growth inhibition in test [1] is -34.8%; in test [2], -15.4%; in test [3], -9.25%; in test [4], -12%; in test [5] it was -16.3%; in test [6], -10.1%.
